Most compounds without a hit are left out; they make up all but 6.8% or so of the library.
KB-3-1 tox: KB-3-1 parental cell cytotoxicity | KB-3-1 viability, CellTiter-Glo ATP luminescence, 72 h | Potency, µM (titrated, usually from 46.1 µM), usual class: cytotoxic | actives 1.4% (n = 400,000); note: nearly all actives have a fitted effect of over 60% in size
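Here the drug-naive KB-3-1 line serves as comparator for MDR sub-line selectivity; cells received compound titrations, 72 h at 37 °C, then CellTiter-Glo readout.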
MCF10A rereplic: DNA re-replication induction in MCF 10a cells; Potency, µM (top dose mostly 46.1 µM), hits mostly activators; MCF 10A DNA re-replication, Hoechst nuclear intensity, 48 h; actives 2.9% (n = 350,000); AID 624296; note: nearly all actives have a fitted effect of over 50% in size
PTAP TSG101 blk: blocks PTAP/TSG101 interaction to inhibit HIV-1 budding | Potency, µM (doses to about 115 µM), usual class: inhibitors | Q99816 | Fluorescence polarization, FITC-PTAP peptide / Tsg101 binding | 340,000 tested, under 10 active | AID 493005; active = well fitted inhibition curve with a large enough effect in the main read-out, with a control signal flat, not every such curve was filed as active; inconclusive = small, poorly fitted or top-dose-only effect, or effect the other way, or a change in a side signal; inactive = no such curve, though single readings can be large or run the other way
Target sequence (Q99816 whole entry, looked up): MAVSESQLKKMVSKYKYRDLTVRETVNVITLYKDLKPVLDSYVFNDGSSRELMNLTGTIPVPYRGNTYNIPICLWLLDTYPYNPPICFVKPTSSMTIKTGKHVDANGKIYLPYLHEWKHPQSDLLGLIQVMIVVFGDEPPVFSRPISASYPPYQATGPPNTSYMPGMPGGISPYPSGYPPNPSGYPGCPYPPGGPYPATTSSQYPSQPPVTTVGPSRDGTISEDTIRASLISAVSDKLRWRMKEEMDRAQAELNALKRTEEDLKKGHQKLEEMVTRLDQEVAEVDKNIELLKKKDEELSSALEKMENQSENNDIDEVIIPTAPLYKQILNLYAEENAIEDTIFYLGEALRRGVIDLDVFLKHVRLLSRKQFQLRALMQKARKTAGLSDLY
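Steps: Tsg101 binding domain dispensed (10 uM final), compounds pinned in DMSO, FITC-labeled PTAP-motif peptide added (50 nM final); after 20 min binding at room temperature, polarization measured.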
SW480 rereplic: inducers of DNA re-replication in SW480 colon cancer cells; Potency, µM (titrated, usually from 46.1 µM), usual class: activators; actives 1.8% (n = 340,000); SW480 DNA re-replication, Hoechst DNA content imaging, 48 h; note: nearly all actives have a fitted effect of over 55% in size
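DNA re-replication was detected as more nuclei of elevated Hoechst intensity after 48 hr exposure to compound (23 nL pinned per well of 250 cells).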
KB-V1 MDR tox: kills drug-selected multidrug resistant KB-V1 cells | actives 3.4% (n = 400,000) | KB-V1 MDR cells viability, CellTiter-Glo, 72 h | AID 1347076 | Potency, µM (highest dose often 46.1 µM), hits mostly cytotoxic; note: nearly all actives have a fitted effect of over 60% in size
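Cytotoxicity toward P-gp-expressing KB-V1 cells was determined as loss of CellTiter-Glo luminescence after 72 h at 37 degrees C. Compounds were tested in quantitative HTS format across a concentration range, with curves fitted to normalized data.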
PINK1 modulator: modulators of PINK1 expression | PINK1 immunofluorescence, high-content cytometry, 24 h | Potency, µM (series often up to 76.6 µM), usual class: activators | actives 0.2% (n = 410,000) | AID 624263; active = well fitted activation curve with a large enough effect; inconclusive = small, poorly fitted or top-dose-only effect; cell line not stated here; note: nearly all actives have a fitted effect of over 65% in size
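Fluorescence from anti-PINK1 antibody, together with nuclear and cell stains, was scanned on a laser-scanning cytometer. Before staining, stable-line cells were incubated 24 hours with compounds at 5 concentrations; primary antibody 12 h at 10 degrees C.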
Numbers stand for hits; n = inactive; u = inconclusive; x = no result given. Unless noted, calls come from the whole dose curve; as a rule, active = well fitted curve in the direction sought with a large enough effect; inconclusive = small, poorly fitted or top-dose-only effect, or another doubt; inactive = no such curve, though single readings can be large; an effect the other way counts as inactive or inconclusive.

SMILES | KB-3-1 tox | MCF10A rereplic | PTAP TSG101 blk | SW480 rereplic | KB-V1 MDR tox | PINK1 modulator
CC1(C)N=C(SCC(=O)Nc2ccc(Cl)cc2)C(c2ccccc2)=N1 | n | n | n | n | u | n
CCOC(=O)C1CCN(C(=O)CSc2n[nH]c(-c3ccccc3)n2)CC1 | n | x | x | x | n | n
CSc1cccc(NC(=S)NC(=O)CCc2ccccc2)c1 | u | 16µM | n | u | u | n
CN(C)c1ccc(/C=C/c2ccccn2)cc1 | u | x | x | x | n | n
CC(=O)c1ccc(NC(=O)c2c3c(nc4ccccc24)C(=O)N(C2CCCCC2)C3)cc1 | n | x | x | x | n | n
CCOC(=O)c1sc(NC(=O)COc2ccccc2Cl)c(C(=O)OCC)c1C | n | x | x | x | n | n
Cc1ccc(O)c(NC(=O)c2noc3c2CCc2ccccc2-3)c1 | n | u | n | 15µM | n | n
Cc1cccc(-n2c(SCC(N)=O)nc3c(c2=O)C2(CCCC2)Cc2ccccc2-3)c1 | u | n | n | n | 3.26µM | n
COC(=O)/C=c1/s/c(=C(/C#N)C(=O)N2CCCCC2)n(-c2ccccc2)c1=O | n | n | n | 0.33µM | n | n
CN(C)c1nc2cc3c(cc2cc1CN(CC1CCCO1)C(=O)c1cccc(F)c1)OCO3 (stereo not drawn) | x | x | x | x | x | n
Cc1cc(C)c(NS(=O)(=O)c2ccc3c(c2)CC(C)N3C(=O)C2CCC2)c(C)c1 (stereo not drawn) | u | x | x | x | u | n
Cc1ccc(S(=O)(=O)N2CCCC(C(=O)NC3CCCC3)C2)cc1Cl (stereo not drawn) | u | n | n | n | 13µM | n
CC(C)C[C@H](NC(=O)c1nc[nH]c1C(=O)NCCCCCNC(=O)OC(C)(C)C)C(=O)OCc1ccccc1 | n | u | n | n | u | n
O=C(O)c1oc2ccccc2c1CSc1ccc(Cl)cc1 | n | u | n | n | n | n
Cc1cc2cc(C)c(NCCNC(=O)c3ccccc3)nc2cc1C | n | n | n | n | n | n
N#Cc1nc(-c2ccc(COc3ccc(Cl)cc3)o2)oc1N1CCCCC1 | n | x | x | x | n | n
O=C(NN1C(=O)/C(=C/c2ccc(O)cc2)SC1=S)c1cccc(O)c1 | n | n | n | n | n | n
COc1ccc(NC(=O)c2ccc(Br)c(S(=O)(=O)N3CCOCC3)c2)cc1 | u | n | n | n | 21µM | n
Cc1ccc(C)n1-c1cccc(NC(=O)c2ccccc2)c1 | n | u | n | u | 23.1µM | n
CC/C(=C\c1ccc(C(=O)OC)cc1)c1cc(OC)cc2oc3ccccc3c12 | n | x | x | x | n | x
COc1ccc(-c2nc(NC(C)=O)sc2-c2ccccc2)cc1 | n | 23µM | n | u | n | n
Cc1cccc(Cn2c(SCc3ccc(C(=O)NCCc4ccccc4)cc3)nc3cccnc32)c1 | u | x | x | x | 18µM | n
COc1ccc2c(c1)c1c(c(=O)n(-c3ccccc3C)c(=O)n1CC(=O)N1CCCC1)n2C | n | x | x | x | n | n
CCOc1cccc(C2C(C(=O)c3ccc(C)o3)=C(O)C(=O)N2Cc2ccncc2)c1 (stereo not drawn) | n | n | n | n | n | n
CCCc1c(-c2cccc(Cl)c2)ncn1Cc1cccc(-c2ccccc2)c1 | u | x | x | x | 21µM | x
SMILES | KB-3-1 tox | MCF10A rereplic | PTAP TSG101 blk | SW480 rereplic | KB-V1 MDR tox | PINK1 modulator
Cc1nnc2sc(-c3ccc(-c4ccc(Cl)c(C(F)(F)F)c4)o3)nn12 | n | n | n | n | 15µM | n
CN1C[C@@H]2C(c3ccccc3)C3(c4ccc(C#N)cc4)CC2(C3)[C@H]1c1ccccc1 (stereo partly drawn) | n | 5.2µM | n | n | n | n
O=C1Cc2ccccc2Sc2c(OCCN3CCCCC3)cccc21 | n | u | n | u | u | n
CCOc1ccc2nc(N3CCCC(C(=O)Nc4cccc(Cl)c4C)C3)sc2c1 (stereo not drawn) | n | x | x | x | n | n
CC(OC(=O)c1ccccc1NS(=O)(=O)c1cccc(N)c1)C(=O)N(C)Cc1ccccc1 (stereo not drawn) | u | n | n | n | 3.66µM | n
CC1(C)C2CCC1(CS(=O)(=O)NCc1ccc(Cl)cc1Cl)C(=O)C2 (stereo not drawn) | u | u | n | n | 10.3µM | n
Cn1c(=O)c2c(nc(SCC(=O)N3c4ccccc4CCc4ccccc43)n2C)n(C)c1=O | n | n | n | n | n | 10µM
Cn1cccc1C(=O)N1CCN(c2cccc(C(F)(F)F)c2)CC1 | n | n | n | n | 14.6µM | n
Cc1cc(NC(=O)c2noc3c2CCc2ccccc2-3)no1 | n | n | n | n | n | n
CN(C)c1ccc(CNC(=O)C2(C)Cc3c(-c4ccc5c(c4)OCO5)ccnc3O2)cc1 (stereo not drawn) | 7.3µM | x | x | x | 12µM | n

High-throughput results (PubChem)
